PubChem BioAssay AID588342 (National Center for Advancing Translational Sciences (NCATS), 2011)
In all, about 360,000 compounds went through this assay and about 25,000 (6.9%) were called active. Another 9% or so got no clear call; they are omitted. The full list was thinned out, with actives kept by preference. Unmarked numbers belong to inactive results. Calls follow the shape of the dose curve; as a rule, active = well fitted inhibition curve with a large enough effect; inconclusive = small, poorly fitted or top-dose-only effect; inactive = flat fitted curve, though single readings scatter.

Biological target: Luciferin 4-monooxygenase (Photinus pyralis) (UniProt P08659)
Sequence (P08659 whole entry, looked up): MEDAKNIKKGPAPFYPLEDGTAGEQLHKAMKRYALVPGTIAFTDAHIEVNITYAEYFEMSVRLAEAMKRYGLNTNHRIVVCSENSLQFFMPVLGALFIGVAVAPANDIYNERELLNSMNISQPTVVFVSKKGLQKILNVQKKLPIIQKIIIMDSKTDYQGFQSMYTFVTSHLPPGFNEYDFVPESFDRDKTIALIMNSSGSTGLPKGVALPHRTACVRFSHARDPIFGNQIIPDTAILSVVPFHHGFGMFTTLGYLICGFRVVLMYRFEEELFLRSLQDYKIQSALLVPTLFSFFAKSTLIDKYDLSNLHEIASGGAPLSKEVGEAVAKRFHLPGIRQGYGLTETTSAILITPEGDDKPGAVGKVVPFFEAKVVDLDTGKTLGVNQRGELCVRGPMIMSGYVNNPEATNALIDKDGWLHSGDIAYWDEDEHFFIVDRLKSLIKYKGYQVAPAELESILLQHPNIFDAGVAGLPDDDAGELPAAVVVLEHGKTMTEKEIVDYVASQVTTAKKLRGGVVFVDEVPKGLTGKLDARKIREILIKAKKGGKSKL
Test: qHTS profiling assay for firefly luciferase inhibitor/activator using purifed enzyme and Km concentrations of substrates (counterscreen for miR-21 project); also: nearly all actives have a fitted effect of over 55% in size;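 as to activity change, negative = inhibition: plate controls were vehicle for no effect and reference inhibitor for full effect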
Conditions: purified FLuc, luminescence inhibition; series mostly up to 57.5 µM; activity change, negative = inhibition: at the top concentration
How it was run: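 Purified P. pyralis luciferase, 10 nM final, with Km-level 10 uM D-luciferin and 10 uM ATP in 50 mM Tris acetate pH 7.5, 10 mM Mg acetate, 0.01% Tween-20, 0.05% BSA; 6-point qHTS titration about 60 µM downward; luminescence read.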
Potency is read from the fitted curve at half-maximal effect.

Structure (SMILES)	activity change, negative = inhibition [%]	Potency
CC(Oc1ccc(Cl)cc1)C(=O)OCC(=O)Nc1ncc(Cl)cc1Cl (configuration not stated)	4.74	–
O=C(O)COCC(=O)NCc1csc2ccc(Cl)cc12	1.62	–
Cc1cccc(C)c1NC(=O)Nc1ccccc1-n1ccnc1	0.683	–
CCCc1ccc(OCc2ccc(C(=O)N/N=C/c3cccc([N+](=O)[O-])c3)o2)c(OC)c1	0.233	–
O=C(CSc1nnc(-c2ccncc2)n1-c1ccccc1)Nc1ccc(Cl)c(Cl)c1	-1.04	–
COc1ccc(-c2ocnc2C(=O)Nc2ccc3c(c2)CCC3)cc1	–	7.57 µM (active)
COc1ccc(CC(=O)N2CC(=O)Nc3ccc(Br)cc3C2c2ccc(F)cc2)cc1OC (configuration not stated)	0.675	–
CCN(CC)c1ccc(C(=O)OCC(=O)c2ccco2)cc1	–	15.1 µM (active)
Cc1ccnc(N2CCCC(C(=O)Nc3cc(F)ccc3C)C2)n1 (configuration not stated)	5.94	–
O=S(=O)(c1ccc(Cl)cc1)c1nnn2c1nc(NC1CCCC1)c1sccc12	-14.4	–
COc1ccc(-n2cnc3cc(NCc4ccco4)ccc32)cc1	–	7.57 µM (active)
COc1ccc(C(=O)COC(=O)COc2ccc(C)c(C)c2)cc1	-17.9	–
COc1ccccc1-c1nnc(SCC(=O)N2CC(C)CC(C)C2)o1 (configuration not stated)	-6.65	–
Cc1ccc(NC(=O)c2oc3ccc(S(=O)(=O)N4CCCCC4)cc3c2C)cc1Cl	-0.833	–
S=C(Cc1ccc(Cl)cc1)N1CCOCC1	-1.16	–
Cc1ccc(N2CC(C(=O)Nc3cc(Cl)ccc3-n3cncn3)CC2=O)cc1 (configuration not stated)	5	–
COc1cccc(CNC(=O)CCCC(=O)Nc2cccc([N+](=O)[O-])c2)c1	-0.421	–
O=C(CNCc1ccc(Cl)cc1)Nc1cccc(C(=O)O)c1	-5.42	–
Cc1ccc(C)c(NC(=O)CN(C)C(=O)c2ccc3ncsc3c2)c1	-10.6	–
O=C(CSc1oc(-c2ccccc2)nc1S(=O)(=O)c1ccc(Br)cc1)NC1CCCCC1	-1.57	–
COc1ccc(-n2nnnc2CNC(=O)c2ccc3ccccc3c2)cc1	2.8	–
COc1ccc(NC(=O)c2ccc3nc(C(C)C)oc3c2)cc1OC	-17.7	–
CCc1ccc(C2C(C(=O)Nc3ccccc3)=C(C)Nc3c(C(=O)Nc4ccc(C)cc4)cnn32)cc1 (configuration not stated)	-4.9	–
Cc1nc2ccccc2c(=O)n1-c1ccc(NS(=O)(=O)c2ccc(F)cc2F)cc1	1.87	–
Cc1ccnc(NS(=O)(=O)c2ccc(NC(=O)c3ccc(S(=O)(=O)N(C)C)cc3)cc2)n1	-7.16	–
Cc1cccc(OCCC(=O)OCc2csc(CC(=O)Nc3ccccc3C)n2)c1	-1.32	–

Structure (SMILES)	activity change, negative = inhibition [%]	Potency
CCn1cc2nc(SCc3cccc(F)c3)n(CCc3ccccc3)c(=O)c2n1	-12.6	–
Cc1ccc(C(=O)c2c(NC(=O)c3ccncc3)sc3c2CCCC3)cc1	3.4	–
FC(F)Oc1ccc(NC(=S)NCc2ccco2)cc1Cl	-12.8	–
O=C(O)c1ccc(/C=N/NC(=O)c2ccc(Br)cc2)cc1	–	15.1 µM (active)
Cc1cccc(NC(=O)/C=C/c2ccc3c(c2)OCO3)n1	–	0.849 µM (active)
CCOc1ccc(NC(=O)CN(C)C(=O)CCSc2ccc(F)cc2)cc1OCC	3.51	–
CCOc1ncccc1C(=O)OCC(=O)N1c2ccccc2CC1C (configuration not stated)	4.23	–
Cc1ccc(-c2noc(CSc3nnnn3-c3ccccc3)n2)cc1	-3.75	–
COc1ccccc1OCCNC(=O)C(CCSC)NC(=O)COc1ccccc1 (configuration not stated)	0.951	–
COc1cc2ccccc2cc1C(=O)Nc1ccncc1	–	12 µM (active)
CCOc1ccc(NC(=O)Cn2c(=O)n(CCCC(=O)NCc3ccc4c(c3)OCO4)c(=O)c3ccccc32)cc1	-4.81	–
Cc1ccccc1OCC(=O)Nc1c(C(=O)Nc2ccccc2F)oc2ccccc12	0.53	–
CC(C)OC(=O)CN1C(=O)C(=O)c2ccccc21	-0.663	–
CCOC(=O)c1sc(/N=C/C2=C(O)CC(C)(C)CC2=O)c(C(=O)OCC)c1C	–	19 µM (active)
COc1ccccc1NC(=O)c1ccc(N2CC3CC(C2)c2cccc(=O)n2C3)c(NC(=O)c2cccnc2)c1 (configuration not stated)	0.549	–
CCc1ccccc1NC(=O)c1cnn(-c2ccc(F)cc2)c1C1CCNCC1	-0.346	–
COc1ccc(C)cc1N(CC(=O)N1CCC(C)CC1)S(=O)(=O)c1ccc(C)cc1	-7.97	–
O=C(CSc1nnc(SCc2ccc(F)cc2)s1)Nc1ccc(C(=O)O)cc1	–	5.36 µM (active)
O=C(/C=C/c1cccs1)NCc1cccnc1	-0.859	–
CCOC(=O)c1sc(NC(=O)c2cc(S(=O)(=O)N3CCOCC3)ccc2C)nc1C	-0.843	–
Cc1ccccc1OCc1nnc(SCC(=O)N2c3ccccc3Sc3ccc(Cl)cc32)o1	2.4	–
CC(=O)Nc1cccc(C(=O)OCN2C(=O)c3ccccc3C2=O)c1	-1.02	–
CCC1=[N+]([O-])C(C)(/C(C)=N\O)N(O)C1(C)C (configuration not stated)	0.914	–
CC(=O)Nc1cccc(C(=O)OCC(=O)NCc2cc(C)c(O)c(C)c2)c1	–	15.1 µM (active)
O=c1c2ccccc2nc2n1C1(CCCCC1)Cc1ccccc1-2	-1.54	–
COc1ccc(OCc2cccc(C(=O)N3CCCC3)c2)cc1	–	8.49 µM (active)
